Changes are numbered by the printed parent chain; changes in the protein carry UniProt numbers. Whole data set: some 16,000 sequences, median “ka relative to ugcaugu” near 0.096, cut for the highest 2% near 0.35. The sample as a whole holds a higher share of the highest values than the screen did.
B1: UGAAUAU (DNA:RNA)
RNA: GGGAGACCGGAAUUCAGAUUGUCCUGAAUAUUUAAAUCCCGUCGUAGCCACCA
DNA 1: CAATCTGAATTCCGGTCTCCC
DNA 2: TGGTGGCTACGACGGGATT
B2: AGAUUAU (DNA:RNA)
RNA: B1 RNA with U25A, A28U
DNA 1: CAATCTGAATTCCGGTCTCCC
DNA 2: TGGTGGCTACGACGGGATT
B3: AAUCAGU (DNA:RNA)
RNA: B1 RNA with U25A, G26A, A27U, A28C, U29A, A30G
DNA 1: CAATCTGAATTCCGGTCTCCC
DNA 2: TGGTGGCTACGACGGGATT
B4: GCAACGU (DNA:RNA)
RNA: B1 RNA with U25G, G26C, U29C, A30G
DNA 1: CAATCTGAATTCCGGTCTCCC
DNA 2: TGGTGGCTACGACGGGATT
B5: UGGCAUC (DNA:RNA)
RNA: B1 RNA with A27G, A28C, U29A, A30U, U31C
DNA 1: CAATCTGAATTCCGGTCTCCC
DNA 2: TGGTGGCTACGACGGGATT
B6: UGGCACC (DNA:RNA)
RNA: B1 RNA with A27G, A28C, U29A, A30C, U31C
DNA 1: CAATCTGAATTCCGGTCTCCC
DNA 2: TGGTGGCTACGACGGGATT
B7: UGGCAUU (DNA:RNA)
RNA: B1 RNA with A27G, A28C, U29A, A30U
DNA 1: CAATCTGAATTCCGGTCTCCC
DNA 2: TGGTGGCTACGACGGGATT
B8: UGGCAUA (DNA:RNA)
RNA: B1 RNA with A27G, A28C, U29A, A30U, U31A
DNA 1: CAATCTGAATTCCGGTCTCCC
DNA 2: TGGTGGCTACGACGGGATT
B9: UGGCAUG (DNA:RNA)
RNA: B1 RNA with A27G, A28C, U29A, A30U, U31G
DNA 1: CAATCTGAATTCCGGTCTCCC
DNA 2: TGGTGGCTACGACGGGATT
B10: UGGCAGA (DNA:RNA)
RNA: B1 RNA with A27G, A28C, U29A, A30G, U31A
DNA 1: CAATCTGAATTCCGGTCTCCC
DNA 2: TGGTGGCTACGACGGGATT
B11: UAUCAAU (DNA:RNA)
RNA: B1 RNA with G26A, A27U, A28C, U29A
DNA 1: CAATCTGAATTCCGGTCTCCC
DNA 2: TGGTGGCTACGACGGGATT
B12: CCACUGA (DNA:RNA)
RNA: B1 RNA with U25C, G26C, A28C, A30G, U31A
DNA 1: CAATCTGAATTCCGGTCTCCC
DNA 2: TGGTGGCTACGACGGGATT
B13: UCUUCCC (DNA:RNA)
RNA: B1 RNA with G26C, A27U, A28U, U29C, A30C, U31C
DNA 1: CAATCTGAATTCCGGTCTCCC
DNA 2: TGGTGGCTACGACGGGATT
B14: UUAUACA (DNA:RNA)
RNA: B1 RNA with G26U, A28U, U29A, A30C, U31A
DNA 1: CAATCTGAATTCCGGTCTCCC
DNA 2: TGGTGGCTACGACGGGATT
B15: CAUUUCC (DNA:RNA)
RNA: B1 RNA with U25C, G26A, A27U, A28U, A30C, U31C
DNA 1: CAATCTGAATTCCGGTCTCCC
DNA 2: TGGTGGCTACGACGGGATT
B16: UAUGUCC (DNA:RNA)
RNA: B1 RNA with G26A, A27U, A28G, A30C, U31C
DNA 1: CAATCTGAATTCCGGTCTCCC
DNA 2: TGGTGGCTACGACGGGATT
B17: GGAUGUG (DNA:RNA)
RNA: B1 RNA with U25G, A28U, U29G, A30U, U31G
DNA 1: CAATCTGAATTCCGGTCTCCC
DNA 2: TGGTGGCTACGACGGGATT
B18: CGUGUCG (DNA:RNA)
RNA: B1 RNA with U25C, A27U, A28G, A30C, U31G
DNA 1: CAATCTGAATTCCGGTCTCCC
DNA 2: TGGTGGCTACGACGGGATT
B19: CGUUGUG (DNA:RNA)
RNA: B1 RNA with U25C, A27U, A28U, U29G, A30U, U31G
DNA 1: CAATCTGAATTCCGGTCTCCC
DNA 2: TGGTGGCTACGACGGGATT
B20: GGAUGUC (DNA:RNA)
RNA: B1 RNA with U25G, A28U, U29G, A30U, U31C
DNA 1: CAATCTGAATTCCGGTCTCCC
DNA 2: TGGTGGCTACGACGGGATT
B21: UUAUGUA (DNA:RNA)
RNA: B1 RNA with G26U, A28U, U29G, A30U, U31A
DNA 1: CAATCTGAATTCCGGTCTCCC
DNA 2: TGGTGGCTACGACGGGATT
B22: GUGUCCG (DNA:RNA)
RNA: GGGAGACCGGAAUUCAGAUUGUCCGUGUCCGUUAAAUCCCGUCGUAGCCACCA
DNA 1: CAATCTGAATTCCGGTCTCCC
DNA 2: TGGTGGCTACGACGGGATT
B23: UUGUAUG (DNA:RNA)
RNA: B22 RNA with G25U, C29A, C30U
DNA 1: CAATCTGAATTCCGGTCTCCC
DNA 2: TGGTGGCTACGACGGGATT
B24: GGAGAUG (DNA:RNA)
RNA: B22 RNA with U26G, G27A, U28G, C29A, C30U
DNA 1: CAATCTGAATTCCGGTCTCCC
DNA 2: TGGTGGCTACGACGGGATT
B25: GUGUAUG (DNA:RNA)
RNA: B22 RNA with C29A, C30U
DNA 1: CAATCTGAATTCCGGTCTCCC
DNA 2: TGGTGGCTACGACGGGATT
B26: GUAUGUG (DNA:RNA)
RNA: B22 RNA with G27A, C29G, C30U
DNA 1: CAATCTGAATTCCGGTCTCCC
DNA 2: TGGTGGCTACGACGGGATT
B27: CUAUGUG (DNA:RNA)
RNA: B22 RNA with G25C, G27A, C29G, C30U
DNA 1: CAATCTGAATTCCGGTCTCCC
DNA 2: TGGTGGCTACGACGGGATT
B28: ACUCCUU (DNA:RNA)
RNA: B22 RNA with G25A, U26C, G27U, U28C, C30U, G31U
DNA 1: CAATCTGAATTCCGGTCTCCC
DNA 2: TGGTGGCTACGACGGGATT
B29: UUGUUCC (DNA:RNA)
RNA: B22 RNA with G25U, C29U, G31C
DNA 1: CAATCTGAATTCCGGTCTCCC
DNA 2: TGGTGGCTACGACGGGATT
B30: AAAUGUA (DNA:RNA)
RNA: B22 RNA with G25A, U26A, G27A, C29G, C30U, G31A
DNA 1: CAATCTGAATTCCGGTCTCCC
DNA 2: TGGTGGCTACGACGGGATT
B31: CGUAUUA (DNA:RNA)
RNA: B1 RNA with U25C, A27U, A30U, U31A
DNA 1: CAATCTGAATTCCGGTCTCCC
DNA 2: TGGTGGCTACGACGGGATT

What follows are binders tested against T1, RBFOX1 RRM RbFoxmut (Fox-RRM*) (Homo sapiens, UniProt Q9NWB1 109-208, R118D;E147R;N151S;E152T) (assay: EMSA; HiTS-Eq, 1 nM pool, 10 min; buffer printed only for the single-RNA assays: 10 mM Tris pH 7.5, 150 mM NaCl, 3.4 mM EDTA, 0.001% NP-40, 30 C). Settings: tags: His6 N-terminal (pET28a); label: 5' 32P.
T1 sequence: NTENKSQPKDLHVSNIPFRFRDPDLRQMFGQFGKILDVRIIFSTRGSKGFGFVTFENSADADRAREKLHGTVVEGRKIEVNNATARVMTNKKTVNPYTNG
How it was run: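 Purified wild-type or mutant RbFox RRM at increasing concentrations was equilibrated with 1 nM of 5′-radiolabelled RNA carrying 7 randomized nucleotides for 10 min in 50 µL. Unbound RNA was separated by 8% native PAGE and sequenced. Relative association constants came from read-count changes of each RNA species compared with the control reaction, normalised to the cognate motif.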
In the case of B1, the binding signal is reported as 0.0814 KA relative to UGCAUGU. For B2, the binding signal was 0.124 KA relative to UGCAUGU. With B3 the binding signal was 0.0868 KA relative to UGCAUGU. B4 was tested, and the binding signal was 0.094 KA relative to UGCAUGU. For B5, the binding signal was 0.411 KA relative to UGCAUGU. With B6 the binding signal was 0.113 KA relative to UGCAUGU. With B7 the binding signal was 0.1 KA relative to UGCAUGU. With B8 the binding signal was 0.127 KA relative to UGCAUGU. B9 was tested, and the binding signal was 1.17 KA relative to UGCAUGU. B10 was tested, and the binding signal was 0.0918 KA relative to UGCAUGU. B11 was tested, and the binding signal was 0.0491 KA relative to UGCAUGU. In the case of B12, the binding signal is reported as 0.123 KA relative to UGCAUGU. B13 was tested, and the binding signal was 0.0652 KA relative to UGCAUGU. For B14, the binding signal was 0.0696 KA relative to UGCAUGU. For B15, the binding signal was 0.0842 KA relative to UGCAUGU. For B16, the binding signal was 0.107 KA relative to UGCAUGU. In the case of B17, the binding signal is reported as 0.451 KA relative to UGCAUGU. With B18 the binding signal was 0.126 KA relative to UGCAUGU. B19 was tested, and the binding signal was 0.17 KA relative to UGCAUGU. For B20, the binding signal was 0.295 KA relative to UGCAUGU. In the case of B21, the binding signal is reported as 0.19 KA relative to UGCAUGU. With B22 the binding signal was 0.216 KA relative to UGCAUGU. B23 was tested, and the binding signal was 1.24 KA relative to UGCAUGU. With B24 the binding signal was 0.312 KA relative to UGCAUGU. In the case of B25, the binding signal is reported as 1.38 KA relative to UGCAUGU. With B26 the binding signal was 0.787 KA relative to UGCAUGU. For B27, the binding signal was 0.134 KA relative to UGCAUGU. B28 was tested, and the binding signal was 0.0436 KA relative to UGCAUGU. For B29, the binding signal was 0.104 KA relative to UGCAUGU. B30 was tested, and the binding signal was 0.166 KA relative to UGCAUGU. For B31, the binding signal was 0.126 KA relative to UGCAUGU.

From paper PMC9911399, “Two distinct binding modes provide the RNA-binding protein RbFox with extraordinary sequence specificity”
